Screen size: about 310,000 compounds; about 14,000 (4.5%) showed an effect of 50% or more. Effects have a minus sign here. Many of the other results were omitted from the sample, so strong results are more common in it than they were.
Target: human ether-à-go-go-related gene (hERG) potassium channel (human, UniProt Q12809)
Experiment: primary screen, population patch clamp on CHO cells stably expressing hERG; higher = less effect of the substance
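Also: peak tail current of the secondary pulse compared with the same well before compound.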

Chain of human ether-à-go-go-related gene (hERG) potassium channel (Q12809 whole entry, looked up): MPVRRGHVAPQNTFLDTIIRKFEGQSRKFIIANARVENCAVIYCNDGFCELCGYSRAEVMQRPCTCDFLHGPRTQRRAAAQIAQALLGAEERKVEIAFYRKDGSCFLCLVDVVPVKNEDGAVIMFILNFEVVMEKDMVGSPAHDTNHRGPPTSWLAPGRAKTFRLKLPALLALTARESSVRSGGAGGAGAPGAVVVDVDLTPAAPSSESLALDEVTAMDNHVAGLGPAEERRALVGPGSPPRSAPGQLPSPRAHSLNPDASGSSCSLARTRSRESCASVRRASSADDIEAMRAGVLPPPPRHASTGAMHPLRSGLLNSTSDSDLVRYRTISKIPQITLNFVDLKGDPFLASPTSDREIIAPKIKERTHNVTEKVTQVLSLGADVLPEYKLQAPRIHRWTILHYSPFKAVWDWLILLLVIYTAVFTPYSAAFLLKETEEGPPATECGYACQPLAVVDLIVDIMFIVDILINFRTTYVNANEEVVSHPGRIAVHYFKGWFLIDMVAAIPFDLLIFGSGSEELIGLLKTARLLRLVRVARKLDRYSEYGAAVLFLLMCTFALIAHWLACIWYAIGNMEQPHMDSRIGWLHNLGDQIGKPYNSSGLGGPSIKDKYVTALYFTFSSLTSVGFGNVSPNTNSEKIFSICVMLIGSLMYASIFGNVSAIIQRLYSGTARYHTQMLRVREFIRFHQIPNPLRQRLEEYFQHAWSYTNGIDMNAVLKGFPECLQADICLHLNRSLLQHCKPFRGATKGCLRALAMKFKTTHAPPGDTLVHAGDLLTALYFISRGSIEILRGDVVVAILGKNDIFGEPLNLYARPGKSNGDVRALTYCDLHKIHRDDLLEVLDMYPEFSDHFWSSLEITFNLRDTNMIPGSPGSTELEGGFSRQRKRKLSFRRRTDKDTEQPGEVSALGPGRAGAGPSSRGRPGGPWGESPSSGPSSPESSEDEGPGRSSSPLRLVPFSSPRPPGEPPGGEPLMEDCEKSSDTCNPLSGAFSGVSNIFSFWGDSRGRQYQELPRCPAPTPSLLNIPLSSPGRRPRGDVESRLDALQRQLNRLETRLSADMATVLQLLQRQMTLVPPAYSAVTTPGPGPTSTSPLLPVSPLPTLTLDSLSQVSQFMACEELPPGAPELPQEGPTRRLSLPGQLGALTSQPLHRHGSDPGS

Row | Structure (SMILES) | hERG current change (%, negative = inhibition) at 10uM
1 | CCN(C(=O)COC(=O)CSc1ccc(F)cc1)c1c(N)n(Cc2ccccc2)c(=O)[nH]c1=O | 10.9%
2 | Cc1ccc(-c2c(C(=O)N3CCOCC3)oc(=O)c3ccccc23)cc1 | -17.8%
3 | O=C(Cc1ccc([N+](=O)[O-])cc1)N1CCCc2ccccc21 | -41.1%
4 | O=c1cc(CSc2ccc(Cl)cc2)nc(-c2ccccn2)[nH]1 | -0.0469%
5 | CC1CCN(S(=O)(=O)c2ccc3c(c2)N(CC(=O)NCCN2C(C)CCCC2C)C(=O)CS3)CC1 (centres unmarked) | -52.7%
6 | CCCCCCSc1ccc([C@@H]2[C@H]3C(=O)N(C)C(=O)[C@H]3[C@]3(C(=O)OC)CCCCN23)cc1.O=C(O)C(F)(F)F | -10.9%
7 | O=C(NCCS(=O)(=O)N1CCN(c2ccccc2)CC1)c1ccc(Br)o1 | -5.85%
8 | O=C(O)C1(NS(=O)(=O)c2ccc(F)c(Cl)c2)CCCCC1 | 7.65%
9 | COc1cc2c(cc1NC(=O)COC(=O)CNS(=O)(=O)c1ccc(C)cc1)oc1ccccc12 | 1.63%
10 | CCN(CC)S(=O)(=O)c1ccc(C)c(NC(=O)CNc2cccc(S(=O)(=O)N3CCOCC3)c2)c1 | -17.7%
11 | COc1ccc(NC(=O)CN(C)C(=O)c2ccc(N3CCCCC3)c([N+](=O)[O-])c2)cc1 | -76.8%
12 | O=C1CSC(c2ccc(Cl)c(Cl)c2)N1c1nccs1 (centres unmarked) | -1.93%
13 | CCCCn1c(-c2ccco2)n[nH]c1=S | 16.9%
14 | O=C(O)C(Cc1ccccc1)N1C(=O)CCC1=O (centres unmarked) | 14.4%
15 | CCn1c(N2CCN(CC(=O)c3c(C)n(C)c4ccc(OC)cc34)CC2)nc2c1c(=O)[nH]c(=O)n2C | 3.19%
16 | COc1ccc(NC(=O)C/C(C)=N/NC(=O)c2cnccn2)cc1 | 15.5%
17 | Cc1ccc(OCC(=O)N/N=C2/SCC(=O)N2Cc2ccco2)cc1 | -28%
18 | Cc1cc(C)cc(NC(=O)Cn2c(-c3ccccc3Cl)nc3ccccc32)c1 | 5.5%
19 | COC(=O)c1ccccc1NC(=O)NCc1ccccn1 | -6.01%
20 | Cc1ccc2nc(C)cc(N/N=C/c3ccccc3O)c2c1 | 2.38%
21 | O=C1NC(Cc2c[nH]c3ccccc23)C(=O)N1c1ccc(F)cc1 (centres unmarked) | 12.4%
22 | COC(=O)C1CCN(C(=O)N2CCOCC2)CC1 | 5.68%
23 | COc1cccc(OC)c1OCCCNC1CCCC1.O=C(O)C(=O)O | -7.84%
24 | c1csc(-c2nc(NCCCN3CCOCC3)c3ccccc3n2)c1 | -50.7%
25 | Cl.O=C(CCN1C(=O)c2ccccc2S1(=O)=O)N1CCN(c2ccccc2)CC1 | 2.96%
26 | COc1ccc2nc(NC(=O)C(NS(=O)(=O)c3cccs3)C(C)C)sc2c1 (centres unmarked) | 8.73%
27 | O=[N+]([O-])c1cc(/C=N\Nc2ccccn2)ccc1Cl | 18.4%

Row | Structure (SMILES) | hERG current change (%, negative = inhibition) at 10uM
28 | CCN(CC(=O)NCc1cccs1)S(=O)(=O)c1ccccc1Cl | -11.3%
29 | C/C(=N\Nc1ccc(Cl)c(C(=O)O)c1)c1ccccn1 | 5.73%
30 | Cc1cc2c(cc1S(=O)(=O)N1CCCC1)n(C)c(=O)c(=O)n2C | -4.62%
31 | Cc1cc(NCC2CCCCC2)nc2ccccc12 | -42.7%
32 | C=CCn1c(SCc2csc(C)n2)nc2sc3c(c2c1=O)CCCCC3 | -8.41%
33 | Cc1cc(Cl)c(S(=O)(=O)Nc2ccc(Cl)cn2)cc1OCC(N)=O | -2.03%
34 | O=C(CN1CCN(S(=O)(=O)c2ccccc2[N+](=O)[O-])CC1)NC(=O)NCc1ccco1 | -5.96%
35 | O=C(Cn1ncc2c([nH]c3ccccc32)c1=O)Nc1ccc(CN2CCCCC2)cc1 | -65.8%
36 | O=C(O)CCN1CCc2ccccc2C1c1ccncc1 (centres unmarked) | 13.2%
37 | O=C(COC(=O)Cc1cccc2ccccc12)Nc1ccccc1-c1ccccc1 | 9.26%
38 | COc1cccc(SCc2noc(C(=O)NCC3CCCO3)c2C(=O)O)c1 (centres unmarked) | 11.9%
39 | Cc1noc(C)c1COc1cccc(C(=O)Nc2ccccc2)c1 | -7.11%
40 | O=C(CSc1nc(=O)n(CCCN2CCOCC2)c2c1CCC2)Nc1ccc(F)cc1 | -39.5%
41 | O=C(Cc1ccc(Cl)cc1)c1c[nH]c(C(=O)NCc2cccnc2)c1 | -0.756%
42 | COc1ccc(OC)c(NC(=S)NCc2cccnc2)c1 | 8.59%
43 | CN1C(CC(=O)Nc2ccc(Cl)cc2Cl)c2ccccc2CC1(C)C (centres unmarked) | -76.7%
44 | CCOc1ccc(OCCC(=O)OCC(=O)NC2CCCCC2)cc1 | 11.4%
45 | CCN(CC)CCNC(=S)Nc1ccc2nc(N3CCN(C)CC3)cc(C)c2c1 | -1.04%
46 | COc1ccc(NC(=O)CN2CCN(CC(=O)Nc3ccc4c(c3)OCO4)CC2)cc1 | -78.1%
47 | O=C(O)c1ccc(COc2ccccc2/C=C2\NC(=O)N(Cc3ccccc3)C2=O)cc1 | 24.5%
48 | Cc1ccccc1-n1c(C)nc2sccc2c1=O | -2.18%
49 | COc1ccc(CN(Cc2ccccn2)S(=O)(=O)c2ccc(-n3cnnn3)cc2)cc1 | -72.7%
50 | CCN(C(=O)c1ccnn1C)c1ccccc1 | 4.75%
51 | CC1CCCN(c2nc(NCc3ccco3)nc(N)c2[N+](=O)[O-])C1 (centres unmarked) | -54.3%
52 | CN1CCC(=O)N(CCSc2ccc(Br)cc2)CC1 | -25.5%
53 | CCCCSc1nnc(-c2ccccc2)c2ccccc12 | -37.3%
54 | Cc1c(Cl)cccc1N=C1SCCN1C(=O)CN1C(=O)NC2(CCCC2)C1=O | -16.5%

Row | Structure (SMILES) | hERG current change (%, negative = inhibition) at 10uM
55 | CCN(CC)CCCn1c2c(c(SCC(=O)N3CCCc4ccccc43)nc1=O)CCC2 | -22.9%
56 | COc1ccc(S(=O)(=O)NCC2CCCN(Cc3cn(C)nc3C)C2)cc1 (centres unmarked) | 8.1%
57 | CC1CC(C)CN(S(=O)(=O)c2ccc(NC(=O)C3CC(=O)N(Cc4ccccc4)C3)cc2)C1 (centres unmarked) | 17.3%
58 | CCOC(=O)C1CCCN(Cc2nc(N)nc(Nc3ccc(OC)cc3)n2)C1 (centres unmarked) | -75.6%
59 | COc1ccccc1NC(=O)c1cc(C(=O)Nc2ccccc2OC)cc([N+](=O)[O-])c1 | 21.1%
60 | CN1C[C@@H]2C(c3ccc(C(F)(F)F)cc3)C3(c4cccnc4)CC2(C3)[C@H]1c1ccccc1 (some centres unmarked) | -60%
61 | COc1ccccc1NC(=O)CSc1nnc(-c2ccco2)n1Cc1ccco1 | -65.4%
62 | CCCCN(C(=O)Nc1ccc(Cl)cc1)C1CCN(C(C)=O)CC1 | -46%
63 | COc1ccc(C(=O)CC(=O)C(=O)Nc2cccc(C(C)=O)c2)cc1 | 29.9%
64 | O=C(c1cc2ccccc2o1)N1CCN(c2cccc(C(F)(F)F)c2)CC1 | 3.21%
65 | CCOc1ccccc1C(=O)NCC(=O)Nc1ncccc1C | 14%
66 | CCOC(=O)c1c(C)n(-c2ccccc2)c2ccc(O)c(CN(C)C)c12.Cl | -30.7%
67 | CN(C)CCCNC(=O)c1ccc(Cl)c(S(=O)(=O)N2CCCCCC2)c1.Cl | -72.4%
68 | CCOc1ccc(C(=O)NC(=S)NCc2cccnc2)cc1[N+](=O)[O-] | -2.86%
69 | CC(Oc1ccc(F)cc1)C(=O)Nc1nc(-c2ccccn2)cs1 (centres unmarked) | -76.3%
70 | Cc1nc2ccc([N+](=O)[O-])cc2c(=O)n1Cc1ccc(Cl)cc1 | -4.6%
71 | CCc1ccc(N/C(=N/c2nc(C)cc(C)n2)NC(C)=O)cc1 | -67%
72 | CC(CCc1ccccc1)NCC(O)c1ccc(O)c(C(N)=O)c1.Cl (centres unmarked) | -30.6%
73 | CCCNC(=O)NC(C(=O)OC)C12CC3CC(CC(C3)C1)C2 (centres unmarked) | -10.8%
74 | Clc1ccc(-c2ccnc(Oc3ccc4ccccc4c3)n2)cc1 | 7.34%
75 | Brc1ccccc1OCCCCN1CCCCC1 | -39.1%
76 | COc1ccc(C(CC(=O)N2CCCC2)C(C)C)cc1 (centres unmarked) | -2.25%
77 | Cc1onc(-c2ccccc2)c1C(=O)N1CCN(S(=O)(=O)c2ccc3c(c2)OCCO3)CC1 | -17.2%
78 | COC(=O)c1c(SCc2ccc(C#N)cc2)nc(=O)[nH]c1C | -76.9%
79 | CC(Sc1nnc(COc2ccc(Cl)cc2)n1Cc1ccccc1)C(=O)O (centres unmarked) | 3.06%
80 | O=C(O)C(=O)O.c1ccc(-c2ccc(OCCCNC3CCCC3)cc2)cc1 | -86.1%
